Tb PGK inh: qHTS Assay to Find Inhibitors of Phosphoglycerate Kinase | Phosphoglycerate kinase, glycosomal (Trypanosoma brucei brucei), P07378 | PGK/GAPDH coupled, Kinase-Glo luminescence, 60 min | Potency, µM (titrated, usually from 57.5 µM), for inactives: at the highest dose activity change, negative = inhibition, hits mostly inhibitors | hit rate 0.043% among 380,000; further: nearly all actives have a fitted effect of over 60% in size
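Luminescent ATP detection (Kinase-Glo Plus) follows a 60-minute room-temperature incubation, with wells lacking PGK as controls. Buffer: 100 mM TEA (pH 7.6), 5 mM MgCl2, 0.01% Tween-20. Coupling enzyme GAPDH (100 nM final) supplies unstable 1,3-BPG in-well.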
Tb PFK block: qHTS Assay to Find Inhibitors of T. brucei phosphofructokinase; T. brucei PFK, ADP-Glo luminescence; Potency, µM (series often up to 57.5 µM), for inactives: top-dose activity, negative = inhibition, most hits filed as inhibitors; ATP-dependent 6-phosphofructokinase (Trypanosoma brucei brucei), O15648; AID 485367, 2010; hit rate 0.17% among 330,000;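 further: 0% = uninhibited 1x PFK enzyme wells and -100% = no-enzyme wells; nearly all actives have a fitted effect of over 60% in size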
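Luminescent ADP detection (ADP-Glo, two-step: ATP depletion then ADP-to-ATP conversion for luciferase) reported PFK activity after 45 min room-temperature reaction of 1.25 nM enzyme with 0.5 mM F6P and 0.1 mM ATP at pH 8.0.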
USP2a block: qHTS Assay for Inhibitors of Ubiquitin-specific Protease USP2a Using CHOP2 as the Reporter. hit rate 0.01% among 330,000. Potency, µM (series often up to 38.3 µM), for the others: at the highest dose activity change, negative = inhibition, hits mostly inhibitors. USP2 core, Ub-CHOP2 coupled fluorogenic reporter, 485/531. Ubiquitin carboxyl-terminal hydrolase 2 (Homo sapiens), O75604. AID 463254, 2010;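 further: plate controls were DMSO wells for no effect and full inhibition by NEM control for full effect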
Target sequence (O75604 whole entry, looked up): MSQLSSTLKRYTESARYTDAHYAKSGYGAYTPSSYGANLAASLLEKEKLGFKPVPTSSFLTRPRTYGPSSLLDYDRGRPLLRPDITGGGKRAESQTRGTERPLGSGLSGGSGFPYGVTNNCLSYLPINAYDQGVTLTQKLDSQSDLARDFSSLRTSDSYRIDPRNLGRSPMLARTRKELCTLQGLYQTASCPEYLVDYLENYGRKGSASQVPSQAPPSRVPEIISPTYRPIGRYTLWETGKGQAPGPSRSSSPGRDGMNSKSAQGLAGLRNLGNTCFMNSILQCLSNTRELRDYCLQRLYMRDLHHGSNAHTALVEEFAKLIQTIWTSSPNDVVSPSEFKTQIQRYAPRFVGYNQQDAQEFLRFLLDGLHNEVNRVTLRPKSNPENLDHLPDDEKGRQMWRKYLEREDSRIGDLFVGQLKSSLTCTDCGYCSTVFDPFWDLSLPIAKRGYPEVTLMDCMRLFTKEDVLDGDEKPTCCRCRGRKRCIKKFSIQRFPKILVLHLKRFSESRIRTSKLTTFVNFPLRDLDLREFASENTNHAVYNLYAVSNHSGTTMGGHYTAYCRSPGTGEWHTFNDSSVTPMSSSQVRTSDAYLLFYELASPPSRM
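Cell-free coupled assay: 10nM USP2 core preincubated 30min RT with compound in Tris-HCl pH 8.0/CaCl2/CHAPS buffer, then 25nM Ub-CHOP2 and 25nM reporter substrate; fluorescence (Ex 485/Em 531) read after 60min RT, normalized to NEM inhibition, concentration-response curves fitted.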
GLS inhibitor: qHTS for Inhibitors of Glutaminase (GLS); Glutaminase kidney isoform, mitochondrial (Homo sapiens), O94925; GLS enzymatic activity, qHTS titration; Potency, µM (highest dose often 45.5 µM), for the others: at the highest dose activity change, negative = inhibition, actives largely listed as inhibitors; hit rate 0.21% among 410,000; AID 624170, 2012
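Enzyme dispensed in phosphate buffer (45 mM, pH 8.2, 0.02% Tween-20), compounds pinned in, then 1 mM L-glutamine solution and the glutamate oxidase–HRP–Amplex Red mix added; fluorescence read immediately and again after 30 min at room temperature.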
KAT2A inh: qHTS Assay for Inhibitors of GCN5L2; Potency, µM (top dose mostly 58.9 µM), for inactives: at the top dose activity change, negative = inhibition, usual class: inhibitors; GCN5L2 HAT assay, ThioGlo1 CoA-SH fluorescence; Histone acetyltransferase KAT2A (Homo sapiens), Q92830; hit rate 0.21% among 390,000
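GCN5L2 (20nM final) in 50mM HEPES, 0.1mM EDTA pH 7.5, 0.01% Tween-20 was preincubated 15 min at room temperature with compound, then given ThioGlo1 (50uM), H3(1-25) peptide (75uM) and acetyl-CoA (70uM); CoA-thiol fluorescence (Ex340/Em540) was read at 0 and 20 min.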
Numbers without * were called inactive; i = inactive; ? = inconclusive; · = no result given; ! = a repeat was not active. Shown are actives, neighbours in structure and some others; about 0.52% of the full set was active somewhere. The call rests on the fitted dose curve; in most records, active means well fitted curve in the direction sought with a large enough effect; inconclusive means small, poorly fitted or top-dose-only effect, or another doubt; inactive means no such curve, though single readings can be large; an effect the other way counts as inactive or inconclusive. Unless noted, on the % scale 0 is the no-effect control and ±100 the full control effect; potency means the concentration at half of the fitted maximal effect.

SMILES	Tb PGK inh	Tb PFK block	USP2a block	GLS inhibitor	KAT2A inh
Oc1ccc(NCc2ccc(OCc3ccccc3)cc2)cc1	-3%	-16%	-1%	11µM*!	-10%
CCCCOc1ccc(S(=O)(=O)Nc2cccc(-c3ccc(N4CCOCC4)nn3)c2)cc1	1%	·	·	2%	-12%
CCCCOc1ccc(C2=NC(c3ccncc3)=Nc3ccc(OCC)cc3N2)cc1	·	·	·	-4%	-16%
Cc1ccc(N=c2ssnc2Cl)cc1	-1%	-16%	2%	50%	20µM*
O=[N+]([O-])c1ccccc1N/N=C/c1cccc(O)c1O	-16%	-12%	9%	20%	-16%
CCNc1ncc2nc(-c3cccs3)c(=O)n(CCC#N)c2n1	·	·	·	·	7.1µM*
CCN(C(=O)c1ccc2c(c1)N(Cc1cccc(Cl)c1)C(=O)c1ccccc1S2=O)c1ccccc1 (stereo not drawn)	-1%	·	·	-1%	-5%
CCCCCCCCCCC/C=C\C(C)(C)/C=C\CCCC(=O)O	·	·	·	·	7.9µM*
Oc1ccc(Br)cc1/C=N/n1c(-c2ccccc2)n[nH]c1=S	-11%	-3%	2%	-27%	-20%
NCCNCCN	·	·	·	-21%	11%
Cn1c(=O)c(C(=O)c2ccccc2)nc2ccccc21	-5%	3%	3%	11µM*	-3%
Cc1ccc(Nc2c(-c3ccccc3O)nc3ccc(Br)cn23)cc1	-1%	·	·	-9%	-2%
Oc1cccc(/C=N/NC(=S)Nc2cccnc2)c1O	-16%	-7%	0%	10µM*	-1%
CN1CCCN=C1/C=C\c1cccs1	·	·	·	-3%	11µM*
O=c1c2ccccc2cnn1-c1nc2ccccc2[nH]1	10µM*	?	-1%	-2%	-1%
CC(C)CNC(=O)COC(=O)c1c2c(nc3ccccc13)/C(=C\c1cccs1)CC2	-10%	·	·	4%	·
COc1ccc(N2Cc3cccc(C(=O)O)c3C2=O)cc1	?	?	0%	16µM*	?
O=S(=O)(O)c1cc(O)c2ccc(Nc3ccccc3)cc2c1	?	·	·	5µM*	·
COc1cc(/C=C/C(=O)/C=C(O)/C=C/c2ccc(O)c(OC)c2)ccc1O	-2%	-2%	-1%	35µM*!	-8%
CCn1c(SCc2ccc(F)cc2Cl)nc(=O)c2c(C(=O)OC)cc(C3CC3)nc21	-12%	·	·	-20%	-7%
CC1=Nc2cc(C(=O)NCCc3ccc(Cl)cc3)ccc2Sc2c(C)ccc(C)c21	-5%	·	·	-12%	-6%
C[N+](C)(C)CC[N+]1(C)Cc2c(Cl)c(Cl)c(Cl)c(Cl)c2C1	·	·	·	3%	20µM*
CC1(C)S[C@H]2C(NC(=O)[C@@H](N)c3ccc(O)cc3)C(=O)N2[C@@H]1C(=O)O (stereo partly drawn)	·	·	·	14µM*	-5%
Nc1ccc(C(=O)O)c(O)c1	9%	1%	11%	20%	-6%
O=C(NN=Cc1ccc(F)cc1)c1cccc(S(=O)(=O)N2CCCC2)c1	-5%	-16%	4%	5%	0%
CC1c2cccc(O)c2C(O)=C2C(=O)[C@]3(O)C(O)=C(C(N)=O)C(=O)C(N(C)C)C3C(O)C21 (stereo partly drawn)	·	·	·	·	1%
CCOc1ccccc1NS(=O)(=O)c1c(-c2ccc(C)cc2)csc1C(=O)OC	i	·	·	2%	-11%
CCN1CCN(Cc2ccc(NC(=O)c3ccc(C)c(NC(=O)N4CCNC4=O)c3)cc2C(F)(F)F)CC1	25µM*!	0%	4%	5%	-3%
CCOC(=O)N1CCN(c2cc(NCCC(=O)O)c3c4c(onc24)-c2ccccc2C3=O)CC1	?	-17%	?	18µM*	?

Screening data (PubChem BioAssay)
